Data on 34 molecules can be found in paper PMC9911399, “Two distinct binding modes provide the RNA-binding protein RbFox with extraordinary sequence specificity”.

B1: CCUCACG (DNA:RNA)
RNA: GGGAGACCGGAAUUCAGAUUGUCCCCUCACGUUAAAUCCCGUCGUAGCCACCA
DNA 1: CAATCTGAATTCCGGTCTCCC
DNA 2: TGGTGGCTACGACGGGATT
B2: CAAGGGU (DNA:RNA)
RNA: B1 RNA with C26A, U27A, C28G, A29G, C30G, G31U
DNA 1: CAATCTGAATTCCGGTCTCCC
DNA 2: TGGTGGCTACGACGGGATT
B3: UUGAUUC (DNA:RNA)
RNA: GGGAGACCGGAAUUCAGAUUGUCCUUGAUUCUUAAAUCCCGUCGUAGCCACCA
DNA 1: CAATCTGAATTCCGGTCTCCC
DNA 2: TGGTGGCTACGACGGGATT
B4: UUGAGUG (DNA:RNA)
RNA: B3 RNA with U29G, C31G
DNA 1: CAATCTGAATTCCGGTCTCCC
DNA 2: TGGTGGCTACGACGGGATT
B5: UUGAUGA (DNA:RNA)
RNA: B3 RNA with U30G, C31A
DNA 1: CAATCTGAATTCCGGTCTCCC
DNA 2: TGGTGGCTACGACGGGATT
B6: UUCUGAA (DNA:RNA)
RNA: B3 RNA with G27C, A28U, U29G, U30A, C31A
DNA 1: CAATCTGAATTCCGGTCTCCC
DNA 2: TGGTGGCTACGACGGGATT
B7: UUGAUCC (DNA:RNA)
RNA: B3 RNA with U30C
DNA 1: CAATCTGAATTCCGGTCTCCC
DNA 2: TGGTGGCTACGACGGGATT
B8: UUGAGUC (DNA:RNA)
RNA: B3 RNA with U29G
DNA 1: CAATCTGAATTCCGGTCTCCC
DNA 2: TGGTGGCTACGACGGGATT
B9: UUGUUGA (DNA:RNA)
RNA: B3 RNA with A28U, U30G, C31A
DNA 1: CAATCTGAATTCCGGTCTCCC
DNA 2: TGGTGGCTACGACGGGATT
B10: UUUCUGA (DNA:RNA)
RNA: B3 RNA with G27U, A28C, U30G, C31A
DNA 1: CAATCTGAATTCCGGTCTCCC
DNA 2: TGGTGGCTACGACGGGATT
B11: UCCUUGA (DNA:RNA)
RNA: B3 RNA with U26C, G27C, A28U, U30G, C31A
DNA 1: CAATCTGAATTCCGGTCTCCC
DNA 2: TGGTGGCTACGACGGGATT
B12: UUGAUUG (DNA:RNA)
RNA: B3 RNA with C31G
DNA 1: CAATCTGAATTCCGGTCTCCC
DNA 2: TGGTGGCTACGACGGGATT
B13: UUUCAGA (DNA:RNA)
RNA: B1 RNA with C25U, C26U, C30G, G31A
DNA 1: CAATCTGAATTCCGGTCTCCC
DNA 2: TGGTGGCTACGACGGGATT
B14: UUGAGAG (DNA:RNA)
RNA: B3 RNA with U29G, U30A, C31G
DNA 1: CAATCTGAATTCCGGTCTCCC
DNA 2: TGGTGGCTACGACGGGATT
B15: UCUCAAG (DNA:RNA)
RNA: B1 RNA with C25U, C30A
DNA 1: CAATCTGAATTCCGGTCTCCC
DNA 2: TGGTGGCTACGACGGGATT
B16: UCUUGAA (DNA:RNA)
RNA: B1 RNA with C25U, C28U, A29G, C30A, G31A
DNA 1: CAATCTGAATTCCGGTCTCCC
DNA 2: TGGTGGCTACGACGGGATT
B17: CUGUACU (DNA:RNA)
RNA: B1 RNA with C26U, U27G, C28U, G31U
DNA 1: CAATCTGAATTCCGGTCTCCC
DNA 2: TGGTGGCTACGACGGGATT
B18: UAUUACG (DNA:RNA)
RNA: B1 RNA with C25U, C26A, C28U
DNA 1: CAATCTGAATTCCGGTCTCCC
DNA 2: TGGTGGCTACGACGGGATT
B19: ACCUGUG (DNA:RNA)
RNA: B1 RNA with C25A, U27C, C28U, A29G, C30U
DNA 1: CAATCTGAATTCCGGTCTCCC
DNA 2: TGGTGGCTACGACGGGATT
B20: GAUAUAG (DNA:RNA)
RNA: B1 RNA with C25G, C26A, C28A, A29U, C30A
DNA 1: CAATCTGAATTCCGGTCTCCC
DNA 2: TGGTGGCTACGACGGGATT
B21: CUUAACU (DNA:RNA)
RNA: B1 RNA with C26U, C28A, G31U
DNA 1: CAATCTGAATTCCGGTCTCCC
DNA 2: TGGTGGCTACGACGGGATT
B22: AAGGGCU (DNA:RNA)
RNA: B1 RNA with C25A, C26A, U27G, C28G, A29G, G31U
DNA 1: CAATCTGAATTCCGGTCTCCC
DNA 2: TGGTGGCTACGACGGGATT
B23: UUGAAUG (DNA:RNA)
RNA: B3 RNA with U29A, C31G
DNA 1: CAATCTGAATTCCGGTCTCCC
DNA 2: TGGTGGCTACGACGGGATT
B24: UUGAAUC (DNA:RNA)
RNA: B3 RNA with U29A
DNA 1: CAATCTGAATTCCGGTCTCCC
DNA 2: TGGTGGCTACGACGGGATT
B25: UUAAAUG (DNA:RNA)
RNA: B3 RNA with G27A, U29A, C31G
DNA 1: CAATCTGAATTCCGGTCTCCC
DNA 2: TGGTGGCTACGACGGGATT
B26: GCUUGAU (DNA:RNA)
RNA: B1 RNA with C25G, C28U, A29G, C30A, G31U
DNA 1: CAATCTGAATTCCGGTCTCCC
DNA 2: TGGTGGCTACGACGGGATT
B27: UACUGGA (DNA:RNA)
RNA: B3 RNA with U26A, G27C, A28U, U29G, U30G, C31A
DNA 1: CAATCTGAATTCCGGTCTCCC
DNA 2: TGGTGGCTACGACGGGATT
B28: UCGUGAG (DNA:RNA)
RNA: B1 RNA with C25U, U27G, C28U, A29G, C30A
DNA 1: CAATCTGAATTCCGGTCTCCC
DNA 2: TGGTGGCTACGACGGGATT
B29: UGGCCGC (DNA:RNA)
RNA: B3 RNA with U26G, A28C, U29C, U30G
DNA 1: CAATCTGAATTCCGGTCTCCC
DNA 2: TGGTGGCTACGACGGGATT
B30: UGGCCUC (DNA:RNA)
RNA: B3 RNA with U26G, A28C, U29C
DNA 1: CAATCTGAATTCCGGTCTCCC
DNA 2: TGGTGGCTACGACGGGATT
B31: UGGCCGA (DNA:RNA)
RNA: B3 RNA with U26G, A28C, U29C, U30G, C31A
DNA 1: CAATCTGAATTCCGGTCTCCC
DNA 2: TGGTGGCTACGACGGGATT
B32: UGGCCGG (DNA:RNA)
RNA: B1 RNA with C25U, C26G, U27G, A29C, C30G
DNA 1: CAATCTGAATTCCGGTCTCCC
DNA 2: TGGTGGCTACGACGGGATT
B33: UGUGGCC (DNA:RNA)
RNA: B1 RNA with C25U, C26G, C28G, A29G, G31C
DNA 1: CAATCTGAATTCCGGTCTCCC
DNA 2: TGGTGGCTACGACGGGATT
B34: UGGCCUG (DNA:RNA)
RNA: B3 RNA with U26G, A28C, U29C, C31G
DNA 1: CAATCTGAATTCCGGTCTCCC
DNA 2: TGGTGGCTACGACGGGATT

Substitutions are numbered along the chain they refer to; changes in the protein carry UniProt numbers. Whole data set: some 16,000 sequences, median “ka relative to ugcaugu” near 0.0091, cut for the highest 2% near 0.032. The list comes from a sample in which the highest values are over-represented; it also holds similar and randomly drawn sequences.

The assay has as its target T1, RBFOX1 RRM (Homo sapiens, UniProt Q9NWB1 109-208).
T1 sequence: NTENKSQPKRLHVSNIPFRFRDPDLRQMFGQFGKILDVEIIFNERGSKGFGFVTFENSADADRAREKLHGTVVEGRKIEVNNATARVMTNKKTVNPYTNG
The assay can be described thus: EMSA; HiTS-Eq, 1 nM pool, 10 min; buffer printed only for the single-RNA assays: 10 mM Tris pH 7.5, 150 mM NaCl, 3.4 mM EDTA, 0.001% NP-40, 30 C. The following applies: tags: His6 N-terminal (pET28a); label: 5' 32P. The essentials: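 Purified wild-type or mutant RbFox RRM at increasing concentrations was equilibrated with 1 nM of 5′-radiolabelled RNA carrying 7 randomized nucleotides for 10 min in 50 µL. Unbound RNA was separated by 8% native PAGE and sequenced. Relative association constants came from read-count changes of each RNA species compared with the control reaction, normalised to the cognate motif.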
In general terms: In EMSA bound probe runs differently from free probe, usually more slowly.
Turning to B1, the binding signal is 0.00492 KA relative to UGCAUGU.
B2: the binding signal was 0.00279 KA relative to UGCAUGU.
With B3 the figure was 0.0169 KA relative to UGCAUGU; with B4, 0.0333 KA relative to UGCAUGU; with B5, 0.0228 KA relative to UGCAUGU.
As to B6, the binding signal is 0.0233 KA relative to UGCAUGU.
Consider B7, for which the binding signal is 0.0141 KA relative to UGCAUGU.
With B8 the figure was 0.0173 KA relative to UGCAUGU.
To B9 belongs 0.0329 KA relative to UGCAUGU; to B10, 0.0328 KA relative to UGCAUGU; to B11, 0.0113 KA relative to UGCAUGU.
With B12 the figure was 0.0356 KA relative to UGCAUGU; with B13, 0.0123 KA relative to UGCAUGU; with B14, 0.0165 KA relative to UGCAUGU.
For B15, the binding signal is 0.00583 KA relative to UGCAUGU.
To B16 belongs 0.0145 KA relative to UGCAUGU.
In the case of B17, the binding signal is 0.00801 KA relative to UGCAUGU.
For B18, the binding signal was 0.0123 KA relative to UGCAUGU.
For B19, the binding signal is 0.00788 KA relative to UGCAUGU.
To B20 belongs 0.0101 KA relative to UGCAUGU; to B21, 0.0019 KA relative to UGCAUGU.
With B22 the figure was 0.0102 KA relative to UGCAUGU.
With B23 the figure was 0.037 KA relative to UGCAUGU; with B24, 0.0179 KA relative to UGCAUGU.
For the molecule B25, the binding signal was 0.0123 KA relative to UGCAUGU.
To B26 belongs 0.0264 KA relative to UGCAUGU; to B27, 0.00358 KA relative to UGCAUGU; to B28, 0.00953 KA relative to UGCAUGU.
To B29 belongs 0.0225 KA relative to UGCAUGU; to B30, 0.0279 KA relative to UGCAUGU.
With B31 the figure was 0.0244 KA relative to UGCAUGU; with B32, 0.0318 KA relative to UGCAUGU; with B33, 0.0234 KA relative to UGCAUGU.
Consider B34, for which the binding signal is 0.0426 KA relative to UGCAUGU.
